# According to PubChem BioAssay AID488815 (Broad Institute, 2010):
# Results with a measured potency or affinity are listed apart. Inconclusive results are not listed. Unmarked numbers belong to inactive results. No rule for the calls is given here.
# Molecular target: CAAX prenyl protease 1 (Saccharomyces cerevisiae (strain ATCC 204508 / S288c)) (UniProt P47154)
# Assay: yeast CAAX protease Ste24 inhibition – biochemical, S. cerevisiae, plate reader, cherry-pick, dose response (AID 488815);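 also: 0% = neutral control wells and -100% = no enzyme wells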
# Settings: series mostly up to 10 µM; activity change, negative = inhibition: at the top concentration
# CAAX prenyl protease 1 (Saccharomyces cerevisiae (strain ATCC 204508 / S288c)), sequence (P47154 whole entry, looked up): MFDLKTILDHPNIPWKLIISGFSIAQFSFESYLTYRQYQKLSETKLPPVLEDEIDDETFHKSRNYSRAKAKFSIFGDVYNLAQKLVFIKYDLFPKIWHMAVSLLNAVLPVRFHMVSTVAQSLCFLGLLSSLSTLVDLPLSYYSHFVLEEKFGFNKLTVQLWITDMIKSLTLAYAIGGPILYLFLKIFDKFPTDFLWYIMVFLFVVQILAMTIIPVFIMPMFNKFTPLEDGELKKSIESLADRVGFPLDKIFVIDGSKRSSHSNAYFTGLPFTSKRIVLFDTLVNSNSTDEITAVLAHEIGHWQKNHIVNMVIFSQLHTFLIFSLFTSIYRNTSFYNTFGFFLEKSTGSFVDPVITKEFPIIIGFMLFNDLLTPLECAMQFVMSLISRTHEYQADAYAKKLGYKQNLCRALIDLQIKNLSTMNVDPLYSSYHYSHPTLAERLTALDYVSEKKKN
row,Compound,"activity change, negative = inhibition"
1,O=C(Nc1ccc(N2CCOCC2)c(Cl)c1)c1cc2ccccc2o1,22.1%
2,COc1cc(-c2nc3ccccn3c2/N=C/c2cccc(OC)c2O)ccc1O,-6.59%
3,COc1cccc(-c2nc(C#N)c(N3CCN(C(=O)c4ccco4)CC3)o2)c1,20.7%
4,CN1c2ccc(C=O)c3c(C=O)ccc(c23)N(C)C1(C)C,16.1%
5,CC(C)C(=O)Nc1cccc(NC(=S)NC(=O)C(c2ccccc2)c2ccccc2)c1,0.694%
6,COC(C/C=C/[C@H](O)[C@H](C)OCc1ccccc1)OC,37.1%
7,COc1cc2ccccc2cc1C(=O)N(CCN(C)C)c1nc2ccc(C)cc2s1,21.9%
8,Nc1c(Cl)cc(C2=NCCn3nc4cc(C(F)(F)F)ccc4c32)cc1Cl,-4.63%
9,CC1=NN(c2ccccc2)C(=O)/C1=C\c1ccc(Br)s1,14.5%
10,O=C1C(Cc2c[nH]c3ccccc23)NC(=S)N1Cc1ccccc1 (configuration not stated),9.65%
11,O=C(c1cnc(Cl)c(Cl)c1)N1CCC(Cc2ccccc2)CC1,16.9%
12,CC(C)CC(=O)NC(=S)Nc1ccc(S(=O)(=O)Nc2nccs2)cc1,22.6%
13,Cc1nc(SC(C(=O)c2ccccc2)c2ccccc2)nc2ccccc12 (configuration not stated),23%
14,COC(C/C=C/[C@@H](O)[C@H](C)OCc1ccccc1)OC,22.6%
15,COc1cccc(-c2cc(C(F)(F)F)n3ncc(S(=O)(=O)c4ccccc4)c3n2)c1,9.25%
16,Cc1ccc(NS(=O)(=O)c2ccc(NC(=O)N3CCCCC3)cc2)cc1,1.82%
17,CN1CCN(C(=S)NC(=O)c2ccccc2Cl)CC1,12.7%
18,O=C1CN(S(=O)(=O)c2ccc([N+](=O)[O-])cc2)CC(=O)N1,13.3%
19,COc1ccc(Br)cc1C(=O)Nc1cc(C)cc(C)c1,16.2%
20,Nc1nonc1-n1nnc(C(=O)N/N=C/c2ccoc2)c1CSc1ccccc1,8.69%
21,Cc1nc(N2CCOCC2)c2c(C)c(C(=O)Nc3ccc(C(F)(F)F)cc3)sc2n1,24%
22,CN(C)CC(C)(C)CNC(=S)NCc1ccc2c(c1)OCO2,19.4%
